Assay outcomes as filed in PubChem.
This is one part of a sample in which hits are shown more often than they occur.
KDM5B inhibitor: blocks human KDM5B histone demethylase activity; Q9UGL1; KDM5B demethylase, FDH-coupled NADH fluorescence (FDH is formaldehyde dehydrogenase); Potency, µM (series often up to 57.7 µM), hits mostly inhibitors; 220,000 tested, 2.6% active; AID 1347165; active = well fitted inhibition curve with a large enough effect; also: 0% is about no effect; nearly all actives have a fitted effect of over 70% in size
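KDM5BΔAP (200 nM final) in 50 mM HEPES pH 7.5, 0.01% Tween-20 was preincubated 10 min at RT with compound over a concentration range. Substrate mix (H3K4me3 12.5 µM, α-KG 25 µM, Fe²⁺, ascorbate, NAD⁺, FDH) was added, and NADH fluorescence change over 30 min gave dose-response curves.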
* = called active by the depositor. Potency is read from the fitted curve at half-maximal effect.

How did CCCCCn1c(COc2ccccc2Cl)n[nH]c1=S do in these assays?
KDM5B inhibitor: inactive

How did O=C(c1cc(-c2cnccc2Cl)c2cccn2n1)N1CCCC1 do in these assays?
KDM5B inhibitor: inactive

Results for NC(=O)c1ccc(C(=O)NCC(O)c2ccc(F)c(F)c2)nc1 (stereo not given) ?
KDM5B inhibitor: inactive

What do the screens show for `Cc1ccc(C(=O)Nc2sc3c(c2C(=O)N2CCN(C)CC2)CCCCC3)cc1`?
KDM5B inhibitor: inactive

How did Cc1ccc(NC(=O)N2CCC(Cc3nncn3Cc3ccccc3)C2)cc1C (stereo not given) do in these assays?
KDM5B inhibitor: inactive

Results for c1ccc(Nc2cc3c(cn2)CN(Cc2ccccn2)CCN3)cc1 ?
KDM5B inhibitor: 31.6µM*

What do the screens show for `O=C(Nc1cccc(F)c1)N1CC(Oc2ccc(-c3nc(-c4ccccc4)no3)cc2)C1`?
KDM5B inhibitor: inactive

Results for CC(C(=O)NCc1nnc2ccc(-c3ccccc3)nn12)c1ccccc1 (stereo not given) ?
KDM5B inhibitor: 28.2µM*

Results for Cc1noc(C)c1-c1cc2c(cc(C)n2CCN(C)C)c(Nc2ccncn2)n1 ?
KDM5B inhibitor: 31.6µM*

Results for Cc1nc2c(OCC(=O)OC(C)(C)C)cccn2c(=O)c1-c1cc(C)n(-c2ccc(Cl)cc2)n1 ?
KDM5B inhibitor: 28.2µM*

How did Cc1cn2nc(C(=O)Nc3ccccc3F)cc2c(N(C)Cc2ccccc2)n1 do in these assays?
KDM5B inhibitor: 22.4µM*

Results for COc1ccc(Cc2nc3nccc(-c4ccco4)n3n2)cc1 ?
KDM5B inhibitor: inactive

What do the screens show for `CC(=O)c1cccc(NC(=O)CSc2nnc3ccc(-c4ccc(F)cc4)nn23)c1`?
KDM5B inhibitor: inactive

What do the screens show for `CN1CC(=O)N(c2cccnc2)Cc2c1ncnc2N1CCN(c2ncccn2)CC1`?
KDM5B inhibitor: inactive

Results for O=C(Nc1cccn2nc(C3CCC3)nc12)c1ccc(F)cc1 ?
KDM5B inhibitor: inactive

Results for CNc1nc(-c2ccccc2)c(C(=O)Nc2ccccc2)s1 ?
KDM5B inhibitor: inactive

How did COc1ccc(OC)c(CN2CCNc3cc(Nc4ccccc4)ncc3C2)c1 do in these assays?
KDM5B inhibitor: inactive

What do the screens show for `COC(=O)[C@@H]1Cc2c([nH]c3ccccc23)[C@H]2C[C@@H](NCCN3CCOCC3)C[C@@H](c3ccc(OC(F)(F)F)cc3)N21`?
KDM5B inhibitor: inactive

How did CNC(=S)NNC(=O)C(Sc1ccccc1)c1ccccc1 (stereo not given) do in these assays?
KDM5B inhibitor: inactive

What do the screens show for `COc1ccc(NC(=O)O[C@@H]2CO[C@H]3[C@@H]2OC[C@@H]3Nc2nccc(-c3cccc(C#N)c3)n2)cc1`?
KDM5B inhibitor: inactive

How did CCN(c1ccccc1)S(=O)(=O)c1cccc(C(=O)OC2CCCCC2=O)c1 (stereo not given) do in these assays?
KDM5B inhibitor: inactive

What do the screens show for `COc1cccc(Nc2ncc3c(n2)C(C)(C(=O)NC2CCN(C)CC2)CC3)c1` (stereo not given)?
KDM5B inhibitor: inactive

What do the screens show for `CN(C)C(=O)c1ccccc1NS(=O)(=O)c1ccc(Cl)cc1`?
KDM5B inhibitor: inactive

Results for O=C1NC(=NC2CCCC2)C2(CCN(CC3CCCCC3)C2)N1c1cccnc1 (stereo not given) ?
KDM5B inhibitor: inactive

How did O=C(N1CCN(c2ncccn2)CC1)C1(c2ccc(Cl)cc2)CCOCC1 do in these assays?
KDM5B inhibitor: inactive

What do the screens show for `Cc1ccc(OCCC2CCN(C(=O)c3ccc(C)nc3)C2)cc1` (stereo not given)?
KDM5B inhibitor: inactive

How did CS(=O)(=O)NC1CCCN(C(=O)c2ccc(Cl)cc2F)C1 (stereo not given) do in these assays?
KDM5B inhibitor: inactive

What do the screens show for `Cc1ccc2c(C(=O)NCc3ccccc3Cl)cc(NC(=O)C(C)C)cc2n1`?
KDM5B inhibitor: 14.1µM*

How did CCCNC(=O)c1ccccc1NC(=O)C1CCN(S(=O)(=O)Cc2ccccc2C)CC1 do in these assays?
KDM5B inhibitor: inactive

How did Clc1ccc(CN2CCOC[C@H](Oc3cccnc3)C2)cc1 do in these assays?
KDM5B inhibitor: inactive

How did CCCNc1c(NC(=O)CC(=O)OCC)c(=O)oc2ccccc12 do in these assays?
KDM5B inhibitor: inactive

What do the screens show for `O=C(CC1CCN(S(=O)(=O)c2cccs2)C1)NCc1ccccc1` (stereo not given)?
KDM5B inhibitor: inactive

Results for COc1ccc(C2=NN(C(=O)CN3CCc4cc(OC)c(OC)cc4C3)C(c3ccco3)C2)cc1 (stereo not given) ?
KDM5B inhibitor: inactive

Results for O=C(c1cccc2[nH]ccc12)N1CCC2(CC1)N(Cc1cccc(F)c1)C(=O)CS2=O (stereo not given) ?
KDM5B inhibitor: 17.8µM*

How did COc1cc(OC)cc(C(=O)Oc2ccccc2Cl)c1 do in these assays?
KDM5B inhibitor: inactive

What do the screens show for `COc1ccc(-c2nccn3cc(C(=O)NCc4cccnc4)nc23)cc1`?
KDM5B inhibitor: 20µM*

Results for COc1cc(CNC(=O)c2cc(-c3cccc(N(C)C)c3)cc3ncn(C)c23)ccn1 ?
KDM5B inhibitor: inactive

How did CC1(C(=O)NC2CCN(Cc3ccccc3)CC2)CCCCC(=O)N1 (stereo not given) do in these assays?
KDM5B inhibitor: inactive

Results for CCC(C(=O)NN1CCCCC1)c1ccccc1 (stereo not given) ?
KDM5B inhibitor: inactive

Results for COc1cc(NC(=O)Nc2ccccc2OCc2cc(=O)n3cccc(C)c3n2)cc(OC)c1 ?
KDM5B inhibitor: inactive

How did CCOC(=O)C(C)On1c(-n2nc(C)cc2C)nc2ccccc2c1=O (stereo not given) do in these assays?
KDM5B inhibitor: inactive

What do the screens show for `COCCNC(=O)[C@@H](C)C1CC[C@@]2(C)Cc3sc(CSc4ccccc4)nc3[C@@H](C)[C@@H]2[C@H]1O` (stereo not given in full)?
KDM5B inhibitor: inactive

Results for COc1cc(NC(=O)Nc2ccc(F)cc2F)c(OC)cc1Cl ?
KDM5B inhibitor: inactive

Results for CC(Cc1ccncc1)Nc1nccc(-c2cnn(-c3ccccc3F)c2)n1 (stereo not given) ?
KDM5B inhibitor: 28.2µM*

Results for O=C(NCc1cnccn1)c1ccc(-c2ncc3cnc(C4=CCOCC4)cn23)cc1 ?
KDM5B inhibitor: 35.5µM*

How did CC(C)COC(=O)c1ccc(NC(=O)C2=C(c3ccccc3)S(=O)(=O)CCO2)cc1 do in these assays?
KDM5B inhibitor: inactive

What do the screens show for `CCOC(=O)c1ccc(Oc2c(C(F)(F)F)oc3cc(OC(=O)c4ccc(F)cc4)ccc3c2=O)cc1`?
KDM5B inhibitor: inactive

Results for CC(=O)Nc1ccc(S(=O)(=O)N2CC[C@@H](CC(=O)O)[C@@H](CCN3CCCCC3)C2)cc1 ?
KDM5B inhibitor: inactive

Results for COc1ccc(S(=O)(=O)Nc2nc3ccccc3nc2Nc2cccc(F)c2)cc1 ?
KDM5B inhibitor: inactive

Results for CCC(c1cccs1)N1C(=O)[C@H]2CN(S(=O)(=O)c3cccc(Cl)c3)C[C@H]2C1=O (stereo not given in full) ?
KDM5B inhibitor: inactive

How did CCN(Cc1ccccc1)C(=O)CCC1CCN(S(=O)(=O)c2ccccc2)CC1 do in these assays?
KDM5B inhibitor: 25.1µM*

What do the screens show for `CCN1CCN(C(=O)C2CCCN(Cc3cccnc3)CCC(=O)NCC2)CC1` (stereo not given)?
KDM5B inhibitor: inactive

Results for Cc1ccc(CNC(=O)Nc2ccccc2Cl)cc1 ?
KDM5B inhibitor: inactive

How did COCc1ccc2c(c1)c(OC(C)(C)C(=O)NC(C)C)nn2Cc1cccc(OC)c1 do in these assays?
KDM5B inhibitor: 35.5µM*

Results for O=C(Nc1ccccc1F)N1CC2CCC(C1)N2Cc1ccc(-c2cccs2)cc1 ?
KDM5B inhibitor: inactive
